The values below come from PubChem BioAssay (Tox21).

Values joined by “and” are separate entries in the source; they are usually repeats but may differ in a detail not shown here. Equal entries are not always repeated. Records with an inconclusive call do not appear. More than one record can exist for a structure, and the calls need not agree. Active and inactive are the calls of the source. Unless noted, the call rests on the fitted dose curve; in most records, active means well fitted curve in the direction sought with a large enough effect in the repeat runs; inconclusive means weak or mixed curves; inactive means no such curve, though single readings can be large; an effect the other way counts as inactive or inconclusive.

Assay [1] in a line: qHTS assay to test for compound auto fluorescence at 535 nm (green) in HEK293 cells (AID 720680).
The nature of assay [2]: qHTS assay to test for compound auto fluorescence at 460 nm (blue) in HEK293 cell free culture (AID 720681). An outline of the steps:
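Test compounds were pinned into cell-free culture medium (DMEM with 10% FBS) and fluorescence was read directly at Ex/Em 405/460 nm. Signals were expressed as fluorescence equivalents of triamterene, with DMSO vehicle as control.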
For orientation: Quantitative high-throughput screening tests each substance at several concentrations.

Assay [3] in a line: qHTS assay to test for compound auto fluorescence at 535 nm (green) in HEK293 cell free culture (AID 720682). An outline of the steps: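 Cell-free medium (DMEM, 10% FBS) receives compound or DMSO by pintool. Plate read directly at Ex 485/Em 535 nm. Signal converted to fluorescein equivalency.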
Assay [4] can be described thus: qHTS assay to test for compound auto fluorescence at 590 nm (red) in HEK293 cell free culture (AID 720683). An outline of the steps: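 Tox21 10K library compounds were pinned into cell-free DMEM with 10% FBS and fluorescence was read at excitation 540 nm. Activity is expressed as Rose Bengal sodium equivalency.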
Assay [5] can be described thus: qHTS assay to test for compound auto fluorescence at 590 nm (red) in HepG2 cell free culture (AID 720684). Put shortly: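 Ex 540 / Em 590 nm read of compound in cell-free MEM (10% FBS). Rose Bengal sodium reference.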
Assay [6] can be described thus: qHTS assay to test for compound auto fluorescence at 460 nm (blue) in HepG2 cell free culture (AID 720685). Put shortly: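 Cell-free plates of MEM plus 10% FBS received 23 nL compound or DMSO vehicle; blue-channel (405/460 nm) intensity scored against triamterene as reference fluorophore.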
Assay [7] in a line: qHTS assay to test for compound auto fluorescence at 535 nm (green) in HepG2 cell free culture (AID 720686).
Assay [8] can be described thus: qHTS assay to test for compound auto fluorescence at 460 nm (blue) in HepG2 cells (AID 720687). An outline of the steps: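 Cells (2,000/well in MEM with 10% FBS) attached overnight at 37 C, then were exposed to compound or DMSO for 1 hr at 37 C, 5% CO2. Fluorescence read at Ex/Em 405/460 nm, expressed as triamterene-equivalent signal.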
The target in assay [9] is Glucocorticoid receptor (Homo sapiens) (UniProt P04150). In words: qHTS assay to identify small molecule agonists of the glucocorticoid receptor (GR) signaling pathway (AID 720691; active means well fitted activation curve with a large enough effect in the signal ratio in the repeat runs, not every such curve was filed as active; the % refers to the signal ratio). Put shortly: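 A HeLa cervical cancer line expressing GR and a glucocorticoid response element-driven beta-lactamase gene is treated with compounds for 18 h; LiveBLAzer B/G FRET substrate is then applied and fluorescence read.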
Sequence of Glucocorticoid receptor (Homo sapiens) (P04150 whole entry, looked up): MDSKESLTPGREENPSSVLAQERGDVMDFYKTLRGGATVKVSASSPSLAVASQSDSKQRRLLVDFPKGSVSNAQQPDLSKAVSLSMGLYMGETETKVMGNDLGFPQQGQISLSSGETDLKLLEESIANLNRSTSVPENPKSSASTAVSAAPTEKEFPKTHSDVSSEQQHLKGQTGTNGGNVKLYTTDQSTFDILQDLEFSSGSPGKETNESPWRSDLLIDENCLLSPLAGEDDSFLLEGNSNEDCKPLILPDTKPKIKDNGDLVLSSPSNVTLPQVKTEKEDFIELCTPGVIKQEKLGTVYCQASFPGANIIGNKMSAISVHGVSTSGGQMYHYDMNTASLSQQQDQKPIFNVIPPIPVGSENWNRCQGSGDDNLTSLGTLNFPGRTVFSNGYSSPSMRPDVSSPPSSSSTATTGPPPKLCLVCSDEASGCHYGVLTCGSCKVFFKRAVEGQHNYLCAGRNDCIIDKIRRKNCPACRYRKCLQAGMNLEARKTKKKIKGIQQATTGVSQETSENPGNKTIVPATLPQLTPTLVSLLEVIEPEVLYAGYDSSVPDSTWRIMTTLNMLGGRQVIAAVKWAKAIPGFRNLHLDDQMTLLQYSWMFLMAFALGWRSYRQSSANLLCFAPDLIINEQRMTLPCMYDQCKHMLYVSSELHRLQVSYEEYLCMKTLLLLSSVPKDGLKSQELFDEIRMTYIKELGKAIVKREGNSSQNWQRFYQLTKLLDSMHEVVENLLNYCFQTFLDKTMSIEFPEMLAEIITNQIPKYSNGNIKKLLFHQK

The target is the same in assay [10]. As to the kind of experiment: qHTS assay to identify small molecule antagonists of the glucocorticoid receptor (GR) signaling pathway (AID 720692; active means well fitted inhibition curve with a large enough effect in the signal ratio in the repeat runs, not every such curve was filed as active; the % refers to the signal ratio; further: potency means the concentration at half of the fitted maximal effect). An outline of the steps: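 GRE-bla HeLa line, dex-stimulated (5 nM final). Compound exposure 18 h, 37 C. Beta-lactamase FRET read after 2 h RT substrate.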
Assay [11] can be described thus: qHTS assay to identify small molecule antagonists of the glucocorticoid receptor (GR) signaling pathway - cell viability counter screen (AID 720693). Further: nearly all actives have a fitted effect of over 55% in size.
Assay [12] is described as follows: qHTS assay for identifying genotoxic compounds that show differential cytotoxicity against isogenic chicken DT40 cell lines with known DNA damage response pathways - wild type cell line (AID 743012). Further: nearly all actives have a fitted effect of over 60% in size. An outline of the steps: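 300 wt DT40 cells/well; cpd (DMSO) pintool-transferred after ~0.5 h at 37 C/5% CO2; 40 h incubation; CellTiter-Glo added, 30 min RT; luminescence read.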

Assay [13] in a line: qHTS assay for identifying genotoxic compounds that show differential cytotoxicity against isogenic chicken DT40 cell lines with known DNA damage response pathways - Rev3 mutant cell line (AID 743014). Further: nearly all actives have a fitted effect of over 55% in size.
Assay [14] in a line: qHTS assay for identifying genotoxic compounds that show differential cytotoxicity against isogenic chicken DT40 cell lines with known DNA damage response pathways - Rad54/Ku70 mutant cell line (AID 743015). Further: nearly all actives have a fitted effect of over 60% in size. Further: potency means the concentration at half of the fitted maximal effect.
A short description of assay [15]: qHTS assay to identify small molecule antagonists of the androgen receptor (AR) signaling pathway - cell viability counter screen (AID 743033; further: nearly all actives have a fitted effect of over 45% in size).
Assay [16] is described as follows: qHTS assay to identify small molecule antagonists of the androgen receptor (AR) signaling pathway using the MDA cell line - cell viability counter screen (AID 743041; further: nearly all actives have a fitted effect of over 45% in size). Put shortly:
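In this qHTS counter assay, fluorescence intensity after CellTiter-Fluor addition indicated viability of MDA-kb2 AR-luc cells given compounds and R1881 for 16 h at 37C.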

For assay [17], the target named is Androgen receptor (Homo sapiens) (UniProt P10275). As to the kind of experiment: qHTS assay to identify small molecule agonists of the androgen receptor (AR) signaling pathway (AID 743036; active means well fitted activation curve with a large enough effect in the signal ratio in the repeat runs, with a control signal flat, not every such curve was filed as active; the % refers to the signal ratio). Put shortly: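 AR-bla HEK293 cells, 2,000/well; 4 h preincubation 37C/5% CO2; compound (DMSO) 16 h at 37C; LiveBLAzer B/G FRET substrate 2 h RT; fluorescence intensity read-out.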
Sequence of Androgen receptor (Homo sapiens) (P10275 whole entry, looked up): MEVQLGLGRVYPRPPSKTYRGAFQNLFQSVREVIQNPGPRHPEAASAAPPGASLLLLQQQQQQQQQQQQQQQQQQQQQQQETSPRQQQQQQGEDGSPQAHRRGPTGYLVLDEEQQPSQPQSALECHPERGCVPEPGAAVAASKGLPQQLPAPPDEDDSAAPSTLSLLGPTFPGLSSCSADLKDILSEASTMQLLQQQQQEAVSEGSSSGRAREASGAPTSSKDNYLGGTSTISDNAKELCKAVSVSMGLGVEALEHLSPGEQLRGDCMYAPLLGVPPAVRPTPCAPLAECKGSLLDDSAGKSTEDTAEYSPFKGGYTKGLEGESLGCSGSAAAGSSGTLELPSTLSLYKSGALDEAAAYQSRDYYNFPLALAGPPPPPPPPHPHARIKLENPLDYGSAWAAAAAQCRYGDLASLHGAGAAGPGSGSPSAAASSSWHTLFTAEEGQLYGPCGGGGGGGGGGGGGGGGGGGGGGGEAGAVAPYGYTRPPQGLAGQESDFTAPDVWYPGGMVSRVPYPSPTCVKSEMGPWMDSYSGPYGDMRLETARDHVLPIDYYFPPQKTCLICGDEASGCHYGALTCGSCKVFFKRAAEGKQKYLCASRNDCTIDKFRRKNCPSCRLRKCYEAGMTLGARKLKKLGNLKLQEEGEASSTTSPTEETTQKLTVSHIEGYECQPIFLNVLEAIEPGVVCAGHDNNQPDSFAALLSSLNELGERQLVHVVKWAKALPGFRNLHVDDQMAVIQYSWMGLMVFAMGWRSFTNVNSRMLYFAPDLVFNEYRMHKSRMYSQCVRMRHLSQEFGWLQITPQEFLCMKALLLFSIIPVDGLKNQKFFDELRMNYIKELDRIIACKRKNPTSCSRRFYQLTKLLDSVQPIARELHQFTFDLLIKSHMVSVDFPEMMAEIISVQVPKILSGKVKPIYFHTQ

Assay [18] has the same target. In words: qHTS assay to identify small molecule agonists of the androgen receptor (AR) signaling pathway using the MDA cell line (AID 743040; further: nearly all actives have a fitted effect of over 20% in size). Put shortly: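 Cell-based luciferase reporter: MDA-kb2, MMTV promoter (AR + GR response elements). 16 h compound exposure at 37C; ONE-Glo, 30 min RT, luminescence.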
Assay [19] has the same target. As to the kind of experiment: qHTS assay to identify small molecule antagonists of the androgen receptor (AR) signaling pathway using the MDA cell line (AID 743042; further: nearly all actives have a fitted effect of over 55% in size). Put shortly:
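MDA-kb2 cells (human breast carcinoma, stably carrying an MMTV-luciferase reporter responsive to AR and GR) were plated at 3,000 cells/well and preincubated 5 hr at 37C, then given compound plus R1881 agonist for 16 h. ONE-Glo luminescence was read.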
On the % scale 0 is the no-effect control and ±100 the full control effect.

Regarding `CCCCCCCCCCCCCCN(C)C`, in assay [1], the fluorescence, % of fluorescein is 0.0258% [at 18.6 µM] (inactive). Moreover, the fluorescence, % of fluorescent control was 0.0125% [at 18.6 µM] (inactive) in assay [2], -0.0109% [at 18.6 µM] (inactive) in assay [4], -0.025% [at 18.6 µM] (inactive) in [6] and -0.0432% [at 18.6 µM] (inactive) in [8]. Further, the activity change in assay [3] is -0.0109% [at 18.6 µM] (inactive). The fluorescence, % of Rose Bengal in [5] was -0.054% [at 18.6 µM] (inactive). For the same compound, the fluorescence, % of fluorescein control in [7] is -0.0531% [at 18.6 µM] (inactive). Also, the Potency entry in [9], in assay [10], in assay [11], in [12], in assay [13] and in assay [14] was “inactive” each time.

Turning to `CSCC[C@H](NC(=O)[C@H](Cc1c[nH]c2ccccc12)NC(=O)CCNC(=O)OC(C)(C)C)C(=O)N[C@@H](CC(=O)O)C(=O)N[C@@H](Cc1ccccc1)C(N)=O`, the compound was classed as inactive in assay [1], in assay [3], in [4], in assay [5] and in [7]. In addition, the Potency result in [2], in assay [6], in assay [8], in [9], in assay [10] and in [11] was “inactive” throughout. The Potency entry in [12], in assay [13], in [14], in [15] and in [16] was “inactive” each time.

As to `Cc1ccc(NC(=O)N(C)C)cc1NC(=O)N(C)C`, the outcome in assay [1], in assay [3], in assay [4], in assay [5] and in assay [7] was inactive. Further, the Potency result in assay [2], in assay [6], in assay [8], in [9], in assay [10] and in assay [11] was “inactive” throughout. Moreover, the Potency result in assay [12], in [13], in assay [14] and in [15] was “inactive” in each case.

Regarding `C[C@@H]1[C@H](O)[C@@H](C)/C=C/C=C\C=C\C=C\C=C\C=C\C=C\[C@H](O[C@@H]2O[C@H](C)[C@@H](O)[C@H](N)[C@@H]2O)C[C@@H]2O[C@](O)(C[C@@H](O)C[C@@H](O)[C@H](O)CC[C@@H](O)C[C@@H](O)CC(=O)O[C@H]1C)C[C@H](O)[C@H]2C(=O)O` (stereo in doubt), the call in assay [1], in assay [3], in assay [4], in [5] and in assay [7] was inactive. The Potency result in assay [2], in assay [6], in assay [8], in assay [9], in assay [11] and in assay [12] was “inactive” throughout. The Potency result in [13] and in [16] was “inactive” each time. Also, the Potency in assay [10] is 49 µM (active); in assay [14], “inactive and 61.1 µM (active)”.

With `CC(C)c1ccc(C#N)cc1`, the compound was classed as inactive in assay [1], in [3], in [4], in assay [5] and in assay [7]. In addition, the Potency result in assay [2], in [6], in assay [8], in assay [9], in assay [10] and in assay [11] was “inactive” throughout. Moreover, the Potency result in assay [12], in [13], in [14] and in assay [15] was “inactive” each time.

Take `C[C@H](CS)C(=O)N1CCC[C@H]1C(=O)O`: the call in assay [1], in [3], in assay [4], in [5], in [7] and in assay [17] was inactive. Also, the Potency result in assay [2], in assay [6], in assay [8], in [9], in [10] and in [11] was “inactive” throughout. In addition, the Potency result in [12], in [13], in [14], in [15], in assay [18] and in assay [19] was “inactive” each time.

As for `Cc1cccc2sc(N)nc12`, the result in assay [1], in [3], in assay [4], in [5] and in [7] was inactive. Besides, the Potency entry in assay [2], in assay [6], in assay [8], in [9], in assay [10] and in assay [11] was “inactive” in each case. Moreover, the Potency result in assay [12], in assay [13], in assay [14] and in assay [16] was “inactive” in each case.

On to `CCC(=O)OCc1ccc(OC)cc1`, for which the call in assay [1], in assay [3], in [4], in assay [5] and in assay [7] was inactive. Moreover, the Potency result in [2], in [6], in assay [8], in assay [9], in assay [10] and in assay [11] was “inactive” throughout. Moreover, the Potency entry in assay [12], in assay [13], in assay [14] and in [15] was “inactive” throughout.
